# Reference: PubChem BioAssay
# “And” between values parts separate entries of the source, which are not always exact repeats. Equal entries are not always repeated. Results filed as inconclusive are left out. The source made the active and inactive calls.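 Rule for the calls, unless noted: active = thallium flux through the channel raised or lowered by more than 3 SD from vehicle-only wells, actives on both sides; inactive = the rest.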
# How the values were obtained:
# [1] = molecular target: ATP-dependent translocase ABCB1 (Homo sapiens) (UniProt P08183); experiment: MDR1 (ABCB1) efflux transporter inhibition, cell-based (AID 377; in the data active = fluorescence slope change above about 50%); conditions: MDR1-expressing cells, fluorescent substrate accumulation slope; stronger effect = higher value; concentration not given here
# [2] = LFS_MB_1R medulloblastoma cell growth inhibition, synergistic combos for chromothripsis tumors, cisplatin or BGB combos (AID 1671452; in the data active = inhibition above about 80%;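 note: cells exposed for 96 hours before readout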); conditions: LFS_MB_1R medulloblastoma cells, stronger effect = higher value
# [3] = CRL2098 osteosarcoma cell growth inhibition, synergistic combos for chromothripsis tumors, BGB or cisplatin IC20 combos (AID 1671454; in the data active = inhibition above about 80%;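 note: cells exposed for 96 h before readout; 0% = vehicle DMSO and 100% = killing by high DMSO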); conditions: CRL2098 osteosarcoma cells, drug combinations, stronger effect = higher value
# [4] = HD-MB03 medulloblastoma cell growth inhibition, synergistic combos for chromothripsis tumors, BGB or cisplatin IC20 combos (AID 1671455; in the data active = inhibition above about 83%;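 note: 0% = vehicle DMSO and 100% = high DMSO as cytotoxic control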); conditions: HD-MB03 medulloblastoma cells, stronger effect = higher value
# [5] = reducers of polyQ inclusions in PC12 cells, cell-based, NGF-treated PC12, GFPQ80 (AID 1614); conditions: PC12 NGF-treated GFP-polyQ80 inclusion reduction;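 note: lower means fewer inclusions and 0 means no inclusions at all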
# [6] = liver-stage malaria parasite growth inhibition, primary screen, cell-based, HepG2, luciferase luminescence, HepG2 viability (AID 624349; in the data active = parasite load remaining mostly below about 12%, no sharp cut-off; inactive = mostly above about 10%;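 note: 100% = mean of DMSO negative control wells on the same plate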); conditions: P. berghei liver stage in HepG2, luciferase luminescence, concentration not given here; parasite load remaining: stronger effect = lower value; viability: measured here: HepG2 viability without parasites
# [7] = growth inhibition of DIPG glioma cells, dose response, cell-based, SU-DIPG-IV, MIPE4.0, CellTiter-Glo, qHTS (AID 1347063; cut-off not given, nearly all actives have AC50 up to about 30 µM;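 note: compound exposure lasted 48 hours before the viability readout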); conditions: SU-DIPG-IV viability, CellTiter-Glo ATP luminescence
# [8] = growth inhibition of DIPG glioma cells, dose response, cell-based, JHH-DIPG-1, MIPE4.0, CellTiter-Glo, qHTS (AID 1347062; cut-off not given, nearly all actives have AC50 up to about 27 µM); conditions: JHH-DIPG-1 viability, CellTiter-Glo ATP luminescence
# [9] = SU-DIPG-VI glioma cell viability, MIPE4.0 library, CellTiter-Glo luminescence, qHTS (AID 1347066; cut-off not given, nearly all actives have AC50 up to about 30 µM;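 note: cells exposed to compound for 48 hours before readout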); conditions: CellTiter-Glo ATP luminescence
# [10] = Cy5 fluorescence interference with SSB-bound oligo, artefact control for HCV NS3 helicase inhibitor project, biochemical, NIH Clinical Collection, E. coli SSB (AID 743268; call rule not given here)
# F380Y = experiment: modulators of BK channel variants, profiling panel, selectivity assay, cell-based, U2OS BacMam, thallium flux, beta subunits (AID 1259406); conditions: at 30 µM;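 note: initial slope of Thallos dye fluorescence rise after thallium is added; log ratio against the mean of 0.3% DMSO vehicle wells on the same plate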
# F380Y/beta1 = experiment: as above; conditions: at 30 µM
# F380Y/beta2Delta = experiment: as above; conditions: at 30 µM
# F380Y/beta4 = experiment: as above; conditions: at 30 µM
# [11] = molecular target: Calcium-activated potassium channel subunit alpha-1 (Homo sapiens) + Leucine-rich repeat-containing protein 26 (Homo sapiens) (UniProt Q12791+Q2I0M4); experiment: as above; conditions: F380Y/Slo1WT/gamma1, at 30 µM
# R275C = experiment: as above; conditions: at 30 µM
# R275C/beta1 = experiment: as above; conditions: at 30 µM
# R275C/beta2Delta = experiment: as above; conditions: at 30 µM
# R275C/beta4 = experiment: as above; conditions: at 30 µM
# R275C/Slo1WT/beta2 = experiment: as above; conditions: at 30 µM
# [12] = measured here: combination with BGB IC40, at 0.05 µM
# [13] = measured here: combination with cisplatin, at 0.5 µM
# [14] = measured here: combination with cisplatin, at 5 µM
# [15] = measured here: combination with BGB at IC20, at 0.5 µM
# [16] = measured here: combination with cisplatin at IC20, at 0.5 µM
# [17] = measured here: combo with BGB at IC20, at 0.5 µM
# [18] = measured here: combo with cisplatin at IC20, at 0.5 µM
# Chain of ATP-dependent translocase ABCB1 (Homo sapiens) (P08183 whole entry, looked up): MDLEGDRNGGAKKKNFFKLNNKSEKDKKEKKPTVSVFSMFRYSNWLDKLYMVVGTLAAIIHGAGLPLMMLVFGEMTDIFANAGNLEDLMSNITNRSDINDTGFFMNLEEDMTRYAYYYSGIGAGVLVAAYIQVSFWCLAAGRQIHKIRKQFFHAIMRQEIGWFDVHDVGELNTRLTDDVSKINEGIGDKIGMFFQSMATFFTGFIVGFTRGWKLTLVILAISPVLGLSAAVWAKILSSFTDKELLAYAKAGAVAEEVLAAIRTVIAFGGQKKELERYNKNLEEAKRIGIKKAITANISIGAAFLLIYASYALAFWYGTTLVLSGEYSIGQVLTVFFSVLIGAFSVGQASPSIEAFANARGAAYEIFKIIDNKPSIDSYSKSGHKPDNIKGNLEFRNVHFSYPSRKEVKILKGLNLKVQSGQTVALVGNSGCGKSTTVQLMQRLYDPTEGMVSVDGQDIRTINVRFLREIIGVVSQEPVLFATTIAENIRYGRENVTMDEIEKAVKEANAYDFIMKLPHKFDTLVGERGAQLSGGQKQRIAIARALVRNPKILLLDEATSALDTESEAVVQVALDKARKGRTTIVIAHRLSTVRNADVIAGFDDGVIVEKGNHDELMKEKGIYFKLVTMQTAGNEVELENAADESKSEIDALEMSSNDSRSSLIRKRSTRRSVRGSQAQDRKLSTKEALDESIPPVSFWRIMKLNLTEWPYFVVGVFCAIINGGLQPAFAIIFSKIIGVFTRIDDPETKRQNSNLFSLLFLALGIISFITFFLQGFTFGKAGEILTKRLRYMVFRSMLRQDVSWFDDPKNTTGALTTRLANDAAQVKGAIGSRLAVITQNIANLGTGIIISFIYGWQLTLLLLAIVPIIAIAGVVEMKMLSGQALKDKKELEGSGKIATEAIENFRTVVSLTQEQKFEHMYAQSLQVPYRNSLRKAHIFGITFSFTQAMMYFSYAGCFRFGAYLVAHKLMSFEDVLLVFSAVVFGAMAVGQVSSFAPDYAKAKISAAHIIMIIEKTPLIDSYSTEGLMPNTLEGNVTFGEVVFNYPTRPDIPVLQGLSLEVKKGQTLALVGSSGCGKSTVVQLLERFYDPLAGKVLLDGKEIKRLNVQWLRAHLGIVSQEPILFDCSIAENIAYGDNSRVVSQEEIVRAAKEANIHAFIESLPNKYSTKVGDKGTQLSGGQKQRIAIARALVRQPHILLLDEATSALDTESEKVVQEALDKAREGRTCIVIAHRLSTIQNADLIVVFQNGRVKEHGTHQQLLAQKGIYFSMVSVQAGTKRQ
# Chain of Calcium-activated potassium channel subunit alpha-1 (Homo sapiens) + Leucine-rich repeat-containing protein 26 (Homo sapiens) (Q2I0M4 whole entry, looked up, one chain of several): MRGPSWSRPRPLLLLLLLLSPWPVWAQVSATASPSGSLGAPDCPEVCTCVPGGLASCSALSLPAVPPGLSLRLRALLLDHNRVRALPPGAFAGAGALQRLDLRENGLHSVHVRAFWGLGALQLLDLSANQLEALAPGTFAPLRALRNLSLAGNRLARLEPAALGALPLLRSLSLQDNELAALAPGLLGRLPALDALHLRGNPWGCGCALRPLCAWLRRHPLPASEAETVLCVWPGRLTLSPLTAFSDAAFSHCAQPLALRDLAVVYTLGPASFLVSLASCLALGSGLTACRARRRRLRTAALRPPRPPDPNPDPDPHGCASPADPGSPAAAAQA
compound,measurement,setting,value
C[C@@H]1CCC[C@H](C)N1,fluorescence slope change,[1],9.9% (inactive)
CN1C[C@@H]2C[C@H]1CN2c1cc2c(cc1F)c(=O)c(C(=O)O)cn2C1CC1,inhibition,[2]; at 0.5 µM,-32.5% (inactive)
same,inhibition,[2]; [12],-27.6%
same,inhibition,[2]; [13],-60%
same,inhibition,[2]; [14],-44.9%
same,inhibition,[3]; at 0.5 µM,-70.8% (inactive)
same,inhibition,[3]; [15],-121%
same,inhibition,[3]; [16],-50%
same,inhibition,[4]; at 0.5 µM,-14.8% (inactive)
same,inhibition,[4]; [17],-11.6%
same,inhibition,[4]; [18],-20.6%
C[C@]12CCC(=O)C=C1CC[C@H]1[C@@H]3CC[C@](O)(C(=O)CO)[C@@]3(C)C[C@H](O)[C@@]12F,fluorescence slope change,[1],9.8% (inactive)
Cc1ccc2nc(N)[nH]c(=O)c2c1Sc1ccncc1,inhibition,[2]; at 0.5 µM,-7.14% (inactive)
same,inhibition,[2]; [12],-4.51%
same,inhibition,[2]; [13],-35.9%
same,inhibition,[2]; [14],0.93%
same,inhibition,[3]; at 0.5 µM,-63.7% (inactive)
same,inhibition,[3]; [15],-72.3%
same,inhibition,[3]; [16],-84.4%
same,inhibition,[4]; at 0.5 µM,-15.4% (inactive)
same,inhibition,[4]; [17],-11.9%
same,inhibition,[4]; [18],-25.1%
Cc1ccc(O)cc1,inclusion score,[5],2
same,parasite load remaining,[6],125% (inactive) and 76.1% (inactive)
same,viability,[6],68.3% and 96.4%
O=C(CCCN1CCC(O)(c2cccc(C(F)(F)F)c2)CC1)c1ccc(F)cc1,parasite load remaining,[6],27% (inactive)
same,viability,[6],66%
O=C(O)CCC(=O)OC[C@@H](NC(=O)C(Cl)Cl)[C@H](O)c1ccc([N+](=O)[O-])cc1,inclusion score,[5],2
same,parasite load remaining,[6],75.9% (inactive) and 67.1% (inactive)
same,viability,[6],75.5% and 91.9%
CNS(=O)(=O)CCc1ccc2[nH]cc(C3CCN(C)CC3)c2c1,outcome,[7],inactive
Cc1c(C)c2c(c(C)c1O)CC[C@@](C)(CCC[C@H](C)CCC[C@H](C)CCCC(C)C)O2,parasite load remaining,[6],72.9% (inactive)
same,viability,[6],100%
CCCCCCCCCCCCCCCCCCOP(=O)([O-])OC1CC[N+](C)(C)CC1,outcome,[8],inactive
same,outcome,[9],inactive
CC(=O)N(CC(O)CN(C(C)=O)c1c(I)c(C(=O)NCC(O)CO)c(I)c(C(=O)NCC(O)CO)c1I)c1c(I)c(C(=O)NCC(O)CO)c(I)c(C(=O)NCC(O)CO)c1I (stereo not drawn),parasite load remaining,[6],80.7% (inactive)
same,viability,[6],90.6%
CNCCCN1c2ccccc2CCc2ccccc21,fluorescence ratio,[10],0.96 (inactive)
same,log fold change Tl+ flux,F380Y,0.121 (active)
same,log fold change Tl+ flux,F380Y/beta1,0.022 (inactive)
same,log fold change Tl+ flux,F380Y/beta2Delta,0.152 (active)
same,log fold change Tl+ flux,F380Y/beta4,0.144 (active)
same,log fold change Tl+ flux,[11],0.148 (active)
same,log fold change Tl+ flux,R275C,0.0168 (inactive)
same,log fold change Tl+ flux,R275C/beta1,0.17 (active)
same,log fold change Tl+ flux,R275C/beta2Delta,0.152 (active)
same,log fold change Tl+ flux,R275C/beta4,0.123 (inactive)
same,log fold change Tl+ flux,R275C/Slo1WT/beta2,-0.0879 (inactive)
COC(=O)C1=C(C)NC(C)=C(C(=O)OC)C1c1ccccc1[N+](=O)[O-],fluorescence ratio,[10],0.94 (inactive)
COC(=O)C1=C(C)NC(C)=C(C(=O)OCCN(C)Cc2ccccc2)C1c1cccc([N+](=O)[O-])c1 (stereo not drawn),fluorescence slope change,[1],15.7% (inactive)
same,fluorescence ratio,[10],1.15 (inactive)
same,log fold change Tl+ flux,F380Y,-0.089 (inactive)
same,log fold change Tl+ flux,F380Y/beta1,-0.0357 (inactive)
same,log fold change Tl+ flux,F380Y/beta2Delta,-0.158 (active)
same,log fold change Tl+ flux,F380Y/beta4,-0.137 (active)
same,log fold change Tl+ flux,[11],-0.059 (inactive)
same,log fold change Tl+ flux,R275C,-0.031 (inactive)
same,log fold change Tl+ flux,R275C/beta1,-0.044 (inactive)
same,log fold change Tl+ flux,R275C/beta2Delta,0.0144 (inactive)
same,log fold change Tl+ flux,R275C/beta4,0.196 (active)
same,log fold change Tl+ flux,R275C/Slo1WT/beta2,0.00258 (inactive)
O=C(CCCN1CCC(O)(c2ccc(Cl)cc2)CC1)c1ccc(F)cc1,fluorescence slope change,[1],23.3% (inactive)
same,fluorescence ratio,[10],0.91 (inactive)
same,outcome,[7],inactive
same,outcome,[9],inactive
same,log fold change Tl+ flux,F380Y,0.00184 (inactive)
same,log fold change Tl+ flux,F380Y/beta1,0.0554 (inactive)
same,log fold change Tl+ flux,F380Y/beta2Delta,0.0376 (inactive)
same,log fold change Tl+ flux,F380Y/beta4,0.0709 (inactive)
same,log fold change Tl+ flux,[11],-0.0288 (inactive)
same,log fold change Tl+ flux,R275C,-0.231 (active)
same,log fold change Tl+ flux,R275C/beta1,0.104 (active)
same,log fold change Tl+ flux,R275C/beta2Delta,-0.165 (active)
same,log fold change Tl+ flux,R275C/beta4,-0.0662 (inactive)
same,log fold change Tl+ flux,R275C/Slo1WT/beta2,-0.0319 (inactive)
CC(C)NCC(O)COc1cccc2[nH]ccc12 (stereo not drawn),fluorescence slope change,[1],68.5% (active)
same,inclusion score,[5],2
same,fluorescence ratio,[10],0.9 (inactive)
same,log fold change Tl+ flux,F380Y,-0.0071 (inactive)
same,log fold change Tl+ flux,F380Y/beta1,0.0264 (inactive)
same,log fold change Tl+ flux,F380Y/beta2Delta,0.0139 (inactive)
same,log fold change Tl+ flux,F380Y/beta4,0.000781 (inactive)
same,log fold change Tl+ flux,[11],0.0267 (inactive)
same,log fold change Tl+ flux,R275C,0.00949 (inactive)
same,log fold change Tl+ flux,R275C/beta1,0.00683 (inactive)
same,log fold change Tl+ flux,R275C/beta2Delta,-0.0133 (inactive)
same,log fold change Tl+ flux,R275C/beta4,-0.00429 (inactive)
same,log fold change Tl+ flux,R275C/Slo1WT/beta2,0.017 (inactive)
